Assay outcomes: PubChem BioAssay, National Center for Advancing Translational Sciences (NCATS)
A selection: hits, their analogues and other compounds. The true share with any hit is near 8.1%.
ELG1 DNA repair: ELG1-dependent DNA repair inhibition. HEK293T ELG1-luciferase reporter, luminescence, 16 h; DNA damage induced by 5-fluorouridine. Potency, µM (series often up to 46.1 µM), inactives show at the top dose activity change, negative = inhibition, usual class: inhibitors. hit rate 2.3% among 330,000. AID 504467; also: % is scaled to controls: 0 for no effect and ±100 for the full control effect; nearly all actives have a fitted effect of over 55% in size
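Quantitative HTS, concentration-response format. 2,000 cells/well co-treated with 5-fluorouridine and compound, 16 hr in 5% CO2 at 37 °C; ONE-Glo luminescence read after 30 min.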
KB-3-1 cytotox: kills parental KB-3-1 adenocarcinoma cells; KB-3-1 viability, CellTiter-Glo ATP luminescence, 72 h; Potency, µM (titrated, usually from 46.1 µM), actives largely listed as cytotoxic; hit rate 1.4% among 400,000; AID 1347075; also: % is scaled to controls: 0 for no effect and ±100 for the full control effect; nearly all actives have a fitted effect of over 60% in size
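Here the drug-naive KB-3-1 line serves as comparator for MDR sub-line selectivity; cells received compound titrations, 72 h at 37 °C, then CellTiter-Glo readout.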
KB-V1 cytotox: KB-V1 MDR subline cytotoxicity. KB-V1 MDR cells viability, CellTiter-Glo, 72 h. Potency, µM (series often up to 46.1 µM), actives largely listed as cytotoxic. hit rate 3.4% among 400,000. AID 1347076; also: % is scaled to controls: 0 for no effect and ±100 for the full control effect; nearly all actives have a fitted effect of over 60% in size
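Cytotoxicity via CellTiter-Glo luminescence after 72 h compound exposure at 37 degrees C. Cells: drug-selected KB-V1 line, DMEM phenol-red free plus 10% FBS. Compounds tested at multiple concentrations; normalized data fitted to concentration-effect curves.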
SW480 rereplic: DNA re-replication induction in SW480 cells; Potency, µM (top dose mostly 46.1 µM), for inactives: at the highest dose re-replication activation, most hits filed as activators; hit rate 1.8% among 340,000; SW480 DNA re-replication, Hoechst DNA content imaging, 48 h; also: % of control where 0% means no effect; nearly all actives have a fitted effect of over 55% in size
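Treated cells incubate 48 hr (37 C, 5% CO2), are stained 40 min with Hoechst, and nuclear fluorescence is enumerated; a rise in nuclei with high DNA signal marks re-replication.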
MCF10A rerep: inducers of DNA re-replication in MCF 10A breast cells; MCF 10A DNA re-replication, Hoechst nuclear intensity, 48 h; hit rate 2.9% among 350,000; Potency, µM (titrated, usually from 46.1 µM), for the others: at the highest dose activity, positive = re-replication, most hits filed as activators; also: % of control where 0% means no effect; nearly all actives have a fitted effect of over 50% in size
Numbers without * were called inactive; [ ] = remark or other dose. Calls follow the shape of the dose curve; as a rule, active = well fitted curve in the direction sought with a large enough effect; inconclusive = small, poorly fitted or top-dose-only effect, or another doubt; inactive = no such curve, though single readings can be large; an effect the other way counts as inactive or inconclusive. Potency is read from the fitted curve at half-maximal effect.

For CC(C)Cn1cnc2c(SCc3ccccc3F)nc(N)nc21 the results were KB-3-1 cytotox inactive, KB-V1 cytotox inconclusive, SW480 rereplic -14% and MCF10A rerep inconclusive.
Screening COc1cc(NC(=O)c2ccccc2Cl)c2ncccc2c1 returned ELG1 DNA repair -11%, KB-3-1 cytotox inconclusive, KB-V1 cytotox inconclusive, SW480 rereplic inconclusive and MCF10A rerep 4.6µM*.
CCCCN(CC)c1nc(-c2ccncc2)nc2ccccc12 was read as ELG1 DNA repair 23µM*, KB-3-1 cytotox inconclusive, KB-V1 cytotox inactive, SW480 rereplic inconclusive and MCF10A rerep inconclusive.
For COc1cc(OC)cc(-c2c(C#Cc3ccsc3)c3cc(-c4cccc5[nH]cc(C=O)c45)ccc3n2C)c1 the results were ELG1 DNA repair inconclusive, KB-3-1 cytotox inactive, KB-V1 cytotox inactive, SW480 rereplic 5% and MCF10A rerep -3%.
For O=C(CSc1ccc2ccccc2c1)NC1CCCc2ccccc21 (stereo not given) the results were ELG1 DNA repair -4%, KB-3-1 cytotox inactive, KB-V1 cytotox 15µM*, SW480 rereplic 5% and MCF10A rerep 9%.
For C#CCN1C(=O)C2(OCCO2)c2ccccc21 the results were ELG1 DNA repair -5%, KB-3-1 cytotox inactive, KB-V1 cytotox inactive, SW480 rereplic -3% and MCF10A rerep 3%.
Screening CCC(C)(C)NC(=O)C(c1ccccn1)N(C(=O)c1csnn1)C1CCCCC1 (stereo not given) returned ELG1 DNA repair 6%, KB-3-1 cytotox inactive, KB-V1 cytotox inconclusive, SW480 rereplic 4% and MCF10A rerep 7.3µM*.
CC(C)CC[n+]1ccccc1/C=C/c1ccc(N(C)C)cc1 was read as ELG1 DNA repair inconclusive, KB-3-1 cytotox 1.5µM*, KB-V1 cytotox inactive, SW480 rereplic 4.6µM* and MCF10A rerep 22%.
`CC(C)(C)OC(=O)N1CCN(C(=O)Nc2ccc3c(c2)OCCO3)CC1` gave ELG1 DNA repair 29%, KB-3-1 cytotox inactive, KB-V1 cytotox inconclusive, SW480 rereplic 1% and MCF10A rerep -1%.
For CCCOc1ccc(CN(C(=O)c2cccc(OC)c2)C2CCS(=O)(=O)C2)cc1 (stereo not given) the results were ELG1 DNA repair 10%, KB-3-1 cytotox inactive, KB-V1 cytotox inactive, SW480 rereplic -27% and MCF10A rerep -7%.
`CCN(CC(=O)Nc1ccc(C(C)=O)cc1)CC(=O)Nc1ccc2c(c1)OCCO2` gave ELG1 DNA repair -29%, KB-3-1 cytotox inactive, KB-V1 cytotox inactive, SW480 rereplic -3% and MCF10A rerep 0%.
For c1ccc(CN=C2NN=C(c3cc4ccccc4o3)CS2)cc1 the results were ELG1 DNA repair inconclusive, KB-3-1 cytotox inactive, KB-V1 cytotox inactive, SW480 rereplic inconclusive and MCF10A rerep inconclusive.
Cc1noc(C)c1NC(=O)N(C)C[C@H]1Oc2c(NC(=O)Nc3ccc4c(c3)OCO4)cccc2C(=O)N([C@H](C)CO)C[C@@H]1C was read as ELG1 DNA repair 15%, KB-3-1 cytotox inactive, KB-V1 cytotox inactive, SW480 rereplic inconclusive and MCF10A rerep 15%.
Screening Cc1[nH]n(-c2ccccc2)c(=O)c1C(=O)c1ccc(Cl)cc1 returned ELG1 DNA repair inconclusive, KB-3-1 cytotox inconclusive, KB-V1 cytotox 10µM*, SW480 rereplic 3% and MCF10A rerep 21%.
O=C(NCC(=O)N1CCCCCC1)c1ccc(OC(F)F)cc1 was read as ELG1 DNA repair inconclusive, KB-3-1 cytotox inactive, KB-V1 cytotox inactive, SW480 rereplic -5% and MCF10A rerep 0%.
Screening CN(CC1CCCN(CCc2ccc(Cl)cc2)C1)C(=O)c1ccoc1 (stereo not given) returned ELG1 DNA repair 0%, KB-3-1 cytotox inactive, KB-V1 cytotox inconclusive, SW480 rereplic -1% and MCF10A rerep 17%.
For O=C(Nc1nc(-c2ccc(S(=O)(=O)N3CCCC3)cc2)cs1)c1cccs1 the results were ELG1 DNA repair 8.2µM*, KB-3-1 cytotox inactive, KB-V1 cytotox inactive, SW480 rereplic -5% and MCF10A rerep 6%.
O=c1c2c(nc3cc(-c4cccc(Cl)c4)[nH]n13)CCC2 was read as ELG1 DNA repair inconclusive, KB-3-1 cytotox inactive, KB-V1 cytotox inactive, SW480 rereplic 11% and MCF10A rerep inconclusive.
Screening COc1ccc2c(CNCc3cccs3)c(C(=O)O)n(Cc3ccc(F)cc3Cl)c2c1 returned KB-3-1 cytotox inactive and KB-V1 cytotox inconclusive.
For C[C@@H]1CN([C@H](C)CO)C(=O)c2cc(C#CC3CCCCC3)cnc2O[C@H]1CN(C)Cc1cccnc1 the results were KB-3-1 cytotox inconclusive and KB-V1 cytotox inactive.
For O=C1CCN(Cc2ccccc2)C=C1c1ccc(Cl)cc1 the results were ELG1 DNA repair 5%, KB-3-1 cytotox inactive, KB-V1 cytotox inactive, SW480 rereplic 15% and MCF10A rerep inconclusive.
Screening Cc1ccc(S(=O)(=O)N2[C@@H](c3ccc(C(C)(C)C)cc3)C(C(=O)O)=CC[C@H]2c2ccc(C(C)C)cc2)cc1 returned ELG1 DNA repair 16µM*, KB-3-1 cytotox inactive, KB-V1 cytotox inactive, SW480 rereplic inconclusive and MCF10A rerep inconclusive.
Screening CC(C)(C)NC(=O)Nc1nnc(SCC(=O)NC2CCCCC2)s1 returned ELG1 DNA repair inconclusive, KB-3-1 cytotox inactive, KB-V1 cytotox inactive, SW480 rereplic inconclusive and MCF10A rerep -5%.
O=C(N/N=C\c1ccc([N+](=O)[O-])o1)c1ccc(O)cc1 was read as SW480 rereplic 13%[20.6 µM] and MCF10A rerep 14%[20.6 µM].
CC(=O)O[C@]1(C(C)=O)CC[C@H]2[C@@H]3C=CC4=CC(=O)C=C[C@]4(C)[C@H]3CC[C@@]21C was read as ELG1 DNA repair 0%, KB-3-1 cytotox inconclusive, KB-V1 cytotox 13µM*, SW480 rereplic 1% and MCF10A rerep inconclusive.
CCNC(=S)NNC(=O)c1ccccc1Cl was read as ELG1 DNA repair -2%, KB-3-1 cytotox inactive, KB-V1 cytotox inactive, SW480 rereplic -38% and MCF10A rerep inconclusive.
Screening COc1ccc(NC(=O)C(=O)NCC(c2ccc3c(c2)OCO3)N2CCN(C)CC2)cc1 (stereo not given) returned KB-3-1 cytotox inactive and KB-V1 cytotox inactive.
Screening CCC(=O)Nc1ccc(C(=O)Cn2ncc(Cl)c(Cl)c2=O)cc1 returned ELG1 DNA repair inconclusive, KB-3-1 cytotox inconclusive, KB-V1 cytotox inconclusive, SW480 rereplic inconclusive and MCF10A rerep 3.7µM*.
For CCC(C)n1c(NC(=O)c2ccccc2)c(C#N)c2nc3ccccc3nc21 (stereo not given) the results were ELG1 DNA repair inconclusive, KB-3-1 cytotox inconclusive, KB-V1 cytotox inconclusive, SW480 rereplic 5.2µM* and MCF10A rerep 1.3µM*.
CC(SC#N)C(=O)C12CC3CC(CC(C3)C1)C2 (stereo not given) was read as ELG1 DNA repair inconclusive, KB-3-1 cytotox 21µM*, KB-V1 cytotox inactive, SW480 rereplic inconclusive and MCF10A rerep 18µM*.
`CCOc1ccc(CN(C)c2ccc(S(=O)(=O)N3CCN(C)CC3)cc2[N+](=O)[O-])cc1OC` gave ELG1 DNA repair 1%, KB-3-1 cytotox 7.3µM*, KB-V1 cytotox 2.3µM*, SW480 rereplic -5% and MCF10A rerep inconclusive.
`COc1ccc(-c2csc(N(CC3CCCO3)C(=O)c3ccc(C)cc3)n2)cc1` (stereo not given) gave ELG1 DNA repair inconclusive, KB-3-1 cytotox inconclusive, KB-V1 cytotox 3.7µM*, SW480 rereplic -2% and MCF10A rerep -1%.
